Test results taken from PubChem BioAssay (NCI).
“And” between values parts separate entries of the source, which are not always exact repeats. Identical values can stand only once. About 83,000 compounds went through this panel and 20% of them were active in at least one assay; those are over-represented in the sample as a whole.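 A percent growth of 40 corresponds to 60% growth inhibition; 0 means no net growth; -100 means all cells died. Active threshold: below 10.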 The source made the active and inactive calls.

Assays:
Experiment in all cases: NCI-60 one-dose screen, 48 h (100 = growth as untreated, 0 = no growth, -100 = all killed)
SR leukemia = test system: SR leukemia
RPMI-8226 leukemia = test system: RPMI-8226 leukemia
OVCAR-5 ovarian = test system: OVCAR-5 ovarian
Experimental: Growth inhibition of the OVCAR-5 human tumor cell line is measured as a screen for anti-cancer activity. Cells are grown in 96 well plates and exposed to the test compound for 48 hours. Compounds are tested at a single concentration, which is 10^-5 M for most compounds. The reported endpoint is percent growth (GI% or GIPRCNT), where numbers from 0 - 100% represent growth inhibition, and numbers from -100% - 0 represent cell death. For example, a value of 40 represents 60% growth inhibition. A value of 0 means no net growth occurred over the course of the experiment. A value of -40 indicates 40% of cells at the beginning of the experiment died by the end of the experiment. A value of -100 means all cells are dead at the end of the experiment.
NCI-60 Human Tumor Cell Lines Screen was performed using the standard one-dose NCI protocol, which is described in more detail at https://dtp.cancer.gov/discovery_development/nci-60/default.htm.
Compounds with GIPRCNT values below 10 were considered active. Activity score was based on GIPRCNT using the following formula: […]
Score is 0 for GIPRCNT values of 100 or above, 50 for GIPRCNT values of 0, and 100 for GIPRCNT values of -100.

OVCAR-4 ovarian = test system: OVCAR-4 ovarian
SK-OV-3 ovarian = test system: SK-OV-3 ovarian
IGROV1 ovarian = test system: IGROV1 ovarian
OVCAR-3 ovarian = test system: OVCAR-3 ovarian
HS 578T breast = test system: HS 578T breast
NCI/ADR-RES ovarian = test system: NCI/ADR-RES ovarian
T-47D breast = test system: T-47D breast
BT-549 breast = test system: BT-549 breast
MDA-MB-435 melanoma = test system: MDA-MB-435 melanoma
SW-620 colon = test system: SW-620 colon
MCF7 breast = test system: MCF7 breast
HCT-116 colon = test system: HCT-116 colon
HCC-2998 colon = test system: HCC-2998 colon
KM12 colon = test system: KM12 colon
OVCAR-8 ovarian = conditions: 10 µM

Measured: growth

CN(Cc1cnc2nc(N)nc(N)c2n1)c1ccc(C(=O)N[C@@H](CCC(=O)O)C(=O)O)cc1
inactive: SR leukemia; 2.5 µM 32% | SR leukemia; 10 µM 26.8% | RPMI-8226 leukemia; 2.5 µM 33.9% | RPMI-8226 leukemia; 10 µM 41.7% | OVCAR-5 ovarian; 2.5 µM 41.1% | OVCAR-5 ovarian; 10 µM 27.2% | OVCAR-4 ovarian; 2.5 µM 93.4% | OVCAR-4 ovarian; 10 µM 105% | SK-OV-3 ovarian; 2.5 µM 75% | SK-OV-3 ovarian; 10 µM 56.2% | IGROV1 ovarian; 2.5 µM 38.7% | IGROV1 ovarian; 10 µM 21% | OVCAR-3 ovarian; 2.5 µM 54.2% | OVCAR-3 ovarian; 10 µM 47.8% | HS 578T breast; 2.5 µM 27.4% | NCI/ADR-RES ovarian; 2.5 µM 29% | T-47D breast; 2.5 µM 55.6% | T-47D breast; 10 µM 46.2% | BT-549 breast; 2.5 µM 40.9% | BT-549 breast; 10 µM 46.9% | MDA-MB-435 melanoma; 2.5 µM 25.7% | MDA-MB-435 melanoma; 10 µM 27.2% | SW-620 colon; 2.5 µM 41.9% | SW-620 colon; 10 µM 35.6% | MCF7 breast; 2.5 µM 24.4% | MCF7 breast; 10 µM 17.2% | HCT-116 colon; 2.5 µM 18.5% | HCT-116 colon; 10 µM 22.7% | HCC-2998 colon; 10 µM 106% | KM12 colon; 2.5 µM 30.6% | KM12 colon; 10 µM 31.9%
active: NCI/ADR-RES ovarian; 10 µM 7.09% | HCC-2998 colon; 2.5 µM 8.58%

CC/C(=C(\c1ccccc1)c1ccc(OCCN(C)C)cc1)c1ccccc1
inactive: OVCAR-8 ovarian 60.5% | OVCAR-4 ovarian; 10 µM 46.3% | SK-OV-3 ovarian; 10 µM 76.8% | SK-OV-3 ovarian; 12.5 µM 32.6% | IGROV1 ovarian; 10 µM 41.2% | OVCAR-3 ovarian; 10 µM 52.9% | HS 578T breast; 10 µM 60.5% | NCI/ADR-RES ovarian; 10 µM 43.2% | BT-549 breast; 10 µM 69.8% | MDA-MB-435 melanoma; 10 µM 37.8% | HCT-116 colon; 10 µM 26.2% | HCC-2998 colon; 10 µM 16.3% | KM12 colon; 10 µM 25%
active: SR leukemia; 10 µM -18.9% | SR leukemia; 12.5 µM -27.2% | RPMI-8226 leukemia; 10 µM -28.3% | RPMI-8226 leukemia; 12.5 µM -38.1% | OVCAR-5 ovarian; 12.5 µM -83.1% | OVCAR-4 ovarian; 12.5 µM 2.45% | IGROV1 ovarian; 12.5 µM -20.4% | OVCAR-3 ovarian; 12.5 µM -6.16% | HS 578T breast; 12.5 µM -70.9% | NCI/ADR-RES ovarian; 12.5 µM -41.2% | T-47D breast; 12.5 µM -18.5% | BT-549 breast; 12.5 µM -96% | MDA-MB-435 melanoma; 12.5 µM -87.2% | SW-620 colon; 10 µM 4.89% | SW-620 colon; 12.5 µM -50.4% | MCF7 breast; 10 µM -10.3% | MCF7 breast; 12.5 µM -61.6% | HCT-116 colon; 12.5 µM -98.1% | HCC-2998 colon; 12.5 µM -96.2% | KM12 colon; 12.5 µM -74.4%

CC[C@@]1(O)C(=O)OCc2c1cc1n(c2=O)Cc2cc3c(CN(C)C)c(O)ccc3nc2-1
13.9% (inactive) and 5.76% (active): NCI/ADR-RES ovarian; 10 µM
inactive: OVCAR-4 ovarian; 10 µM 14% | SK-OV-3 ovarian; 10 µM 10.6% and 20.4% | IGROV1 ovarian; 10 µM 15.3% | HS 578T breast; 10 µM 28.5%
8.58% (active) and 13.8% (inactive): OVCAR-5 ovarian; 10 µM
active: SR leukemia; 10 µM -5.49% | RPMI-8226 leukemia; 10 µM -28.3% | OVCAR-8 ovarian 3.57% | OVCAR-3 ovarian; 10 µM -21.7% and -9.74% | T-47D breast; 10 µM 9.96% and 8.7% | BT-549 breast; 10 µM -1.81% and -14.9% | MDA-MB-435 melanoma; 10 µM -44.2% and -55% | SW-620 colon; 10 µM 9.23% and 7.32% | MCF7 breast; 10 µM 1.58% and 5.19% | HCT-116 colon; 10 µM 0.82% and -14.2% | HCC-2998 colon; 10 µM -14.2% and -26.3% | KM12 colon; 10 µM 6.1% and -42.5%

COc1ccc2sc3cccc(NCCN(C)C)c3c(=O)c2c1
inactive: OVCAR-3 ovarian; 10 µM 61.6% and 22.1% | NCI/ADR-RES ovarian; 10 µM 48.5% and 14.7% | BT-549 breast; 10 µM 80.1% and 29.6%
70.7% (inactive) and -34.7% (active): T-47D breast; 10 µM
40.9% (inactive) and 7.16% (active): OVCAR-8 ovarian
38.3% (inactive) and -7.99% (active): KM12 colon; 10 µM
30.5% (inactive) and -72.8% (active): MCF7 breast; 10 µM
24.5% (inactive) and -79% (active): SW-620 colon; 10 µM
70.2% (inactive) and -6.71% (active): RPMI-8226 leukemia; 10 µM
64.7% (inactive) and -8.94% (active): OVCAR-4 ovarian; 10 µM
active: SR leukemia; 10 µM -31.7%
18.5% (inactive) and -76.2% (active): HCT-116 colon; 10 µM
57.2% (inactive) and 3.91% (active): SK-OV-3 ovarian; 10 µM
28.1% (inactive) and -83% (active): HCC-2998 colon; 10 µM
31.3% (inactive) and -86.9% (active): MDA-MB-435 melanoma; 10 µM
53.1% (inactive) and 9.58% (active): OVCAR-5 ovarian; 10 µM
41.2% (inactive) and -2.42% (active): IGROV1 ovarian; 10 µM
81.2% (inactive) and 8.98% (active): HS 578T breast; 10 µM
